According to PubChem BioAssay:
For some of these results: Results with a measured potency or affinity are listed apart. The source made the active and inactive calls. Unless noted, no rule for the calls is given here.

What was measured:
[1] = antimalarial activity against Dd2 strain (AID 2302;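 active = growth inhibition above 50% at the single 2 µM test dose, taken to imply half-maximal potency below 2 µM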;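 also: 0% = DMSO untreated growth and 100% = chloroquine plus artemisinin killed control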); details: P. falciparum Dd2 in RBCs, LDH growth readout, 72 h; at 2 µM; active compounds read high
[2] = HepG2 cytotoxicity, primary screen, cytotoxicity control for P. falciparum antimalarial project, cell-based, ATP luminescence (AID 2303;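 active = inhibition above 50%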;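 also: 0% = DMSO wells and 100% = digitonin-killed cells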); details: HepG2 viability, 24-48 h, at 10 µM, active compounds read high
[3] = target: L-lactate dehydrogenase (Plasmodium falciparum (isolate CDC / Honduras)) (UniProt Q27743); assay: PfLDH activity inhibition – cell lysate, 3D7 strain, counter-screen for P. falciparum growth inhibition project (AID 2304);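 also: 0% = vehicle and 100% = reference inhibitor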; details: P. falciparum 3D7 crude extract, LDH APAD/NBT absorbance; at 2 µM; active compounds read high
[4] = inhibition of 3D7 malaria parasite growth – strain 3D7 (AID 2306);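 also: 0% = DMSO wells and 100% = chloroquine plus artemisinin control wells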; details: P. falciparum 3D7 erythrocytic growth, LDH absorbance, 72 h; at 2 µM; active compounds read high
[5] = target: Calcium-dependent protein kinase 1 (Plasmodium falciparum (isolate 3D7)) (UniProt P62344); assay: PfCDPK1 kinase inhibitors, biochemical, TCAMS library (AID 1159585; cut-off not given, nearly all actives have IC50 up to about 0.98 µM;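 also: inhibitors leave more ATP so luminescence rises with inhibition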); details: recombinant PfCDPK1, Kinase-Glo ATP depletion luminescence
[6] = target: Plasmodium falciparum protein kinase 6 (PK6, PF3D7_1337100) (UniProt Q8IDW1); assay: PfPK6 kinase inhibitors, biochemical, TCAMS library (AID 1159586); details: recombinant PfPK6, Kinase-Glo ATP depletion luminescence
[7] = target: Protein kinase 7 (PK7), Plasmodium falciparum 3D7 (PF3D7_0213400) (UniProt Q7YTF7); assay: inhibition of Plasmodium PK7 catalytic activity – biochemical, TCAMS antimalarial set, Kinase-Glo luminescence (AID 1159587); details: recombinant PfPK7, Kinase-Glo ATP depletion luminescence
[8] = target: Calcium-dependent protein kinase 4 (Plasmodium falciparum (isolate 3D7)) (UniProt Q8IBS5); assay: PfCDPK4 kinase inhibitors, biochemical, TCAMS library (AID 1159588; cut-off not given, nearly all actives have IC50 up to about 0.91 µM); details: recombinant PfCDPK4, Kinase-Glo ATP depletion luminescence
Chain of Calcium-dependent protein kinase 4 (Plasmodium falciparum (isolate 3D7)) (Q8IBS5 whole entry, looked up): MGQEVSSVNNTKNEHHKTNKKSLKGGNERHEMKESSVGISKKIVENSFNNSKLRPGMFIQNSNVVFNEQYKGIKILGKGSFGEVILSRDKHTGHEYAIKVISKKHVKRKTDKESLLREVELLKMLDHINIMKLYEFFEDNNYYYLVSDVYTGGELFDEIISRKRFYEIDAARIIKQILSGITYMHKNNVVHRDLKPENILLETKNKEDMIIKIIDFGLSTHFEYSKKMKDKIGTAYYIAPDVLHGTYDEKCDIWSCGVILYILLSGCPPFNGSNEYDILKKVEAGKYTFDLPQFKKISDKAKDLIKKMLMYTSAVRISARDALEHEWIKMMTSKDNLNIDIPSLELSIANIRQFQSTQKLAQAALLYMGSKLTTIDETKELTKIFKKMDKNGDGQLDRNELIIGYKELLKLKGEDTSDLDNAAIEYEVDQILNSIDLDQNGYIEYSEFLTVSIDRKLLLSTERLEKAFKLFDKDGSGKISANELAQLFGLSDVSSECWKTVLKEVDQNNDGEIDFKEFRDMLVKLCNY

Chain of Plasmodium falciparum protein kinase 6 (PK6, PF3D7_1337100) (Q8IDW1 1-305): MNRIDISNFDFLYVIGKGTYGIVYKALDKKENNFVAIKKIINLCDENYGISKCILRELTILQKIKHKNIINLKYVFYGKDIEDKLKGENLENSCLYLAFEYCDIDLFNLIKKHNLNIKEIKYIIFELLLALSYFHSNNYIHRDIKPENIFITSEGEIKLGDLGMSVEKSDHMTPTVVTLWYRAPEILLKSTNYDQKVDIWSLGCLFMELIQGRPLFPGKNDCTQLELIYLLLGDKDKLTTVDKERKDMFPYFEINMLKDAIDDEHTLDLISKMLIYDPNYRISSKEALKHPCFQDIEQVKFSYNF
Chain of Protein kinase 7 (PK7), Plasmodium falciparum 3D7 (PF3D7_0213400) (Q7YTF7 1-343): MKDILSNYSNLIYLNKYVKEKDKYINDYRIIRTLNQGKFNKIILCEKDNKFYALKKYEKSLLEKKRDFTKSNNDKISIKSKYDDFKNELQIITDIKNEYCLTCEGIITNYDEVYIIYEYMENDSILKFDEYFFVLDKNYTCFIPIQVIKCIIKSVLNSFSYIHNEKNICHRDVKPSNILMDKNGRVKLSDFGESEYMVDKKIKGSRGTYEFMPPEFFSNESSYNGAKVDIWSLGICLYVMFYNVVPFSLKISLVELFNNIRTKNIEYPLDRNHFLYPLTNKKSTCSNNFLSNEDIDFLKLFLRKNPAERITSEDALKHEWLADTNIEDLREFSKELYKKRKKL
Chain of L-lactate dehydrogenase (Plasmodium falciparum (isolate CDC / Honduras)) (Q27743 whole entry, looked up): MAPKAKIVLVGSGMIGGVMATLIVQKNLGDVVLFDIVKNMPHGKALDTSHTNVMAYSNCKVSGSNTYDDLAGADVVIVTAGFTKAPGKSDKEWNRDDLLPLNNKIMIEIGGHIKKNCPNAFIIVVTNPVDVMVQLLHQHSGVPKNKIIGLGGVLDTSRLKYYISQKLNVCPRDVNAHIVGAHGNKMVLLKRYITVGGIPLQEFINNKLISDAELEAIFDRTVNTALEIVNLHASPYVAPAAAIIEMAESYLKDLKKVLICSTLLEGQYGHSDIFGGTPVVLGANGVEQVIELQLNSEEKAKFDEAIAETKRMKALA
Chain of Calcium-dependent protein kinase 1 (Plasmodium falciparum (isolate 3D7)) (P62344 whole entry, looked up): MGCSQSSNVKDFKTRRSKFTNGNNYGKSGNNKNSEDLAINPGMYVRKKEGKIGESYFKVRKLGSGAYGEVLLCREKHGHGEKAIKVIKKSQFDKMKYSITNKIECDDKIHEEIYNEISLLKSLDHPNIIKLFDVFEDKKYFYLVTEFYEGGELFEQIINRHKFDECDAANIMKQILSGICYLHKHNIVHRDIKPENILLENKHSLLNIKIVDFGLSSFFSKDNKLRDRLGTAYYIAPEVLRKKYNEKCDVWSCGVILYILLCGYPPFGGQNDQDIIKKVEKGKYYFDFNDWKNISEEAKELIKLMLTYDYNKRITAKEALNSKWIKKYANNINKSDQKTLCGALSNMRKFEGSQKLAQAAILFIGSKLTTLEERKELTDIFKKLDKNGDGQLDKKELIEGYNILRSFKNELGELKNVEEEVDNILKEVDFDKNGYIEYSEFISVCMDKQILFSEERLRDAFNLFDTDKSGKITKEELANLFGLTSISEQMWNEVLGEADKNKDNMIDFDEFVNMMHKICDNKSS

CCCNC(=O)c1ccc(N2CCC(c3ccccc3C)CC2)nc1
inactive: inhibition [2] 6% | inhibition [3] 2% | outcome [5] | outcome [6] | outcome [7] | outcome [8]
active: growth inhibition [1] 80% | growth inhibition [4] 86%

Cc1ccccc1CNc1nccc(NCCC(=O)Nc2ccccc2)n1
active: growth inhibition [4] 90%
inactive: growth inhibition [1] 15% | inhibition [2] 16% | inhibition [3] -3% | outcome [5] | outcome [6] | outcome [7] | outcome [8]

COc1ccccc1C(=O)N1CCN(Cc2cccs2)CC1
inactive: growth inhibition [1] 1% | inhibition [3] -1% | outcome [5] | outcome [6] | outcome [7] | outcome [8]
active: inhibition [2] 87% | growth inhibition [4] 96%

FC(F)(F)c1ccc2nc(-c3ccc(-c4ccc(CNCCc5ccncc5)cc4)cc3)[nH]c2c1
active: growth inhibition [1] 100% | growth inhibition [4] 100%
inactive: inhibition [2] 26% | inhibition [3] 6% | outcome [5] | outcome [6] | outcome [7] | outcome [8]

CC[C@H](C)CNC(=O)c1ccnc(-c2cccc(CN(C)C3CCN(C)CC3)c2)c1
active: growth inhibition [4] 100%
inactive: growth inhibition [1] 33% | inhibition [2] -19% | inhibition [3] -1% | outcome [5] | outcome [6] | outcome [7] | outcome [8]

CCCNCc1ccc(-c2ccc(CN(CCOC)C(=O)CC3CCCC3=O)cc2)nc1 (stereo not drawn)
inactive: growth inhibition [1] 9% | inhibition [2] 5% | inhibition [3] 3% | outcome [5] | outcome [6] | outcome [7] | outcome [8]
active: growth inhibition [4] 93%

Cc1cccc2[nH]c(-c3cccc(-c4ccc(C(=O)NCCc5ccc(O)c(=O)[nH]5)cc4)c3)nc12
active: growth inhibition [4] 85%
inactive: growth inhibition [1] 30% | inhibition [2] 20% | inhibition [3] -1% | outcome [5] | outcome [6] | outcome [7] | outcome [8]

COc1ccccc1CCNc1ncnc2c1[nH]c1ccc(F)cc12
active: growth inhibition [1] 68% | growth inhibition [4] 95%
inactive: inhibition [2] 49% | inhibition [3] 0% | outcome [5] | outcome [6] | outcome [7] | outcome [8]

O=[N+]([O-])c1ccc(Nc2nc(NN=Cc3cccc(O)c3)nc(N3CCCC3)n2)cc1
inactive: growth inhibition [1] 9% | inhibition [2] -6% | inhibition [3] -5% | outcome [5] | outcome [6] | outcome [7] | outcome [8]
active: growth inhibition [4] 88%

CC(=O)c1ccc(N2CCN(C(=O)Nc3ccc(Cl)cc3)CC2)cc1
inactive: growth inhibition [1] 0% | inhibition [2] 4% | inhibition [3] 0% | outcome [5] | outcome [6] | outcome [7] | outcome [8]
active: growth inhibition [4] 97%

Oc1cc(Nc2ccnc3cc(-c4cccc(CN5CCOCC5)c4)ccc23)c(F)cc1Cl
inactive: inhibition [2] 12% | inhibition [3] -4% | outcome [5] | outcome [6] | outcome [7] | outcome [8]
active: growth inhibition [1] 89% | growth inhibition [4] 100%

CN1CCN(c2ccc(Nc3ccnc4ccc(-c5ccccc5)cc34)cc2)CC1
active: growth inhibition [1] 101% | growth inhibition [4] 101%
inactive: inhibition [2] 20% | inhibition [3] -2% | outcome [5] | outcome [6] | outcome [7] | outcome [8]

Cc1noc(C)c1-c1ccc2c(Nc3ccccc3C(C)(C)C)c(C(=O)NCc3ccc4c(c3)OCO4)cnc2c1
inactive: inhibition [2] 37% | inhibition [3] -3% | outcome [5] | outcome [6] | outcome [7] | outcome [8]
active: growth inhibition [1] 88% | growth inhibition [4] 96%

Cc1nn(-c2ccccc2)c2nc(-c3ccccc3)cc(C(=O)N3CCOCC3)c12
active: growth inhibition [1] 67% | growth inhibition [4] 93%
inactive: inhibition [2] 6% | inhibition [3] 6% | outcome [5] | outcome [6] | outcome [7] | outcome [8]

Cc1ccc2nc(C)cc(NN=Cc3cccc(F)c3)c2c1
inactive: inhibition [2] 6% | inhibition [3] -1% | outcome [5] | outcome [6] | outcome [7] | outcome [8]
active: growth inhibition [1] 99% | growth inhibition [4] 99%

CC(C)(C)c1cc(C(=O)N2CCN(c3nccnc3C#N)CC2)n(Cc2ccccc2)n1
active: growth inhibition [1] 93% | growth inhibition [4] 100%
inactive: inhibition [2] -11% | inhibition [3] -9% | outcome [5] | outcome [6] | outcome [7] | outcome [8]

Cc1ccc(NC(=O)c2cccc(CN3CCCN(Cc4cccc(O)c4)CC3)c2)cc1F
inactive: growth inhibition [1] 45% | inhibition [2] 20% | inhibition [3] -5% | outcome [5] | outcome [6] | outcome [7] | outcome [8]
active: growth inhibition [4] 99%

Fc1cc(Cl)ccc1Nc1ccnc2cc(-c3scnc3CNCCN3CCOCC3)ccc12
inactive: inhibition [2] -7% | inhibition [3] -2% | outcome [5] | outcome [6] | outcome [7] | outcome [8]
active: growth inhibition [1] 84% | growth inhibition [4] 99%

Clc1cccc(C=NNc2ccnc3ccccc23)c1
inactive: growth inhibition [1] 44% | inhibition [2] 5% | inhibition [3] 4% | outcome [5] | outcome [6] | outcome [7] | outcome [8]
active: growth inhibition [4] 102%

COc1ccc(CN2CCN(CCCCNC(=O)c3ccc(NC(=O)c4ccc(Cl)cc4)cc3)CC2)c(OC)c1
active: growth inhibition [4] 94%
inactive: growth inhibition [1] 0% | inhibition [2] 25% | inhibition [3] -6% | outcome [5] | outcome [6] | outcome [7] | outcome [8]

O=C(c1ccccc1N=Nc1c(-c2ccccc2)[nH]n(-c2ccccc2)c1=O)N1CCOCC1
inactive: growth inhibition [1] 2% | inhibition [2] 0% | inhibition [3] -1% | outcome [5] | outcome [6] | outcome [7] | outcome [8]
active: growth inhibition [4] 97%

CN1CCN(CCCCNc2c3ccccc3nc3ccccc23)CC1
active: growth inhibition [4] 101%
inactive: growth inhibition [1] -7% | inhibition [2] 37% | inhibition [3] 4% | outcome [5] | outcome [6] | outcome [7] | outcome [8]

Cc1ccc(C)c(S(=O)(=O)Nc2ccc(Br)cc2C(=O)Nc2cccc(C(F)(F)F)c2)c1
inactive: inhibition [3] -7% | outcome [5] | outcome [6] | outcome [7] | outcome [8]
active: growth inhibition [1] 98% | inhibition [2] 56% | growth inhibition [4] 81%

O=C(/C=C/c1ccc(Cl)c(Cl)c1)NCCCCCN1CCCN(C(=O)Nc2ccc(Cl)c(C(F)(F)F)c2)CC1
inactive: growth inhibition [1] 16% | inhibition [2] 35% | inhibition [3] 4% | outcome [5] | outcome [6] | outcome [7] | outcome [8]
active: growth inhibition [4] 102%

Cc1cccc2[nH]c(-c3cccc(-c4cccc(NC(=O)Nc5ccc(Cl)c(Cl)c5)c4)c3)nc12
active: growth inhibition [1] 96% | growth inhibition [4] 101%
inactive: inhibition [2] 24% | inhibition [3] 1% | outcome [5] | outcome [6] | outcome [7] | outcome [8]

CCc1nc(N)nc(N)c1-c1ccc(C(C)C)cc1
active: growth inhibition [4] 92%
inactive: growth inhibition [1] -4% | inhibition [2] 3% | inhibition [3] 1% | outcome [5] | outcome [6] | outcome [7] | outcome [8]

Nc1nc(N)c2c(ccc3c2ccn3CCCCO)n1
inactive: growth inhibition [1] 49% | inhibition [3] -2% | outcome [5] | outcome [6] | outcome [7] | outcome [8]
active: inhibition [2] 61% | growth inhibition [4] 93%

CCCCCCc1cc2cc(-c3csc(C=Cc4ccccc4)n3)c(=O)oc2cc1O
active: growth inhibition [1] 75% | growth inhibition [4] 96%
inactive: inhibition [2] 17% | inhibition [3] 2% | outcome [5] | outcome [6] | outcome [7] | outcome [8]

Cc1cc(NN=Cc2ccc(Cl)cc2)c2ccc(F)cc2n1
active: growth inhibition [1] 87% | growth inhibition [4] 100%
inactive: inhibition [2] 6% | inhibition [3] -2% | outcome [5] | outcome [6] | outcome [7] | outcome [8]

COc1ccc2nccc([C@@H](O)CN3CCC(NCc4cc5c(F)ccc(F)c5[nH]4)CC3)c2n1
inactive: inhibition [2] 22% | inhibition [3] -6% | outcome [5] | outcome [6] | outcome [7] | outcome [8]
active: growth inhibition [1] 76% | growth inhibition [4] 101%

COc1cccc2c(C)cc(NCc3ccc(Cl)cc3)nc12
active: growth inhibition [4] 97%
inactive: growth inhibition [1] 5% | inhibition [2] 7% | inhibition [3] 5% | outcome [5] | outcome [6] | outcome [7] | outcome [8]

O=C(/C=C/c1ccc(Cl)c(Cl)c1)NCCCCN1CCC(c2c[nH]c3ccccc23)CC1
active: inhibition [2] 57% | growth inhibition [4] 91%
inactive: growth inhibition [1] 11% | inhibition [3] -2% | outcome [5] | outcome [6] | outcome [7] | outcome [8]

CN(C)c1cccc2c1nc(-c1ccco1)n2CC1CCCN1 (stereo not drawn)
inactive: growth inhibition [1] 46% | inhibition [2] -1% | inhibition [3] 6% | outcome [5] | outcome [6] | outcome [7] | outcome [8]
active: growth inhibition [4] 86%

CC(C)(C)c1cc(CN2CCN(Cc3ccccc3)CC2)cc(C(C)(C)C)c1O
active: growth inhibition [4] 97%
inactive: growth inhibition [1] 0% | inhibition [2] 9% | inhibition [3] 0% | outcome [5] | outcome [6] | outcome [7] | outcome [8]

O=C(/C=C/c1cccc2c1OCO2)Nc1ccnc2ccncc12
active: growth inhibition [4] 90%
inactive: growth inhibition [1] 35% | inhibition [2] 17% | inhibition [3] -4% | outcome [5] | outcome [6] | outcome [7] | outcome [8]

Cc1cccc2[nH]c(-c3ccc(-c4cccc(NC(=O)C(C)CN5CCN(C)CC5)c4)s3)nc12 (stereo not drawn)
active: growth inhibition [1] 75% | growth inhibition [4] 97%
inactive: inhibition [2] 11% | inhibition [3] -6% | outcome [5] | outcome [6] | outcome [7] | outcome [8]

COC(=O)c1cccc(CNCc2cccc(-c3cccc(-c4nc5ccccc5[nH]4)c3)c2)c1
active: growth inhibition [1] 58% | growth inhibition [4] 95%
inactive: inhibition [2] 3% | inhibition [3] -3% | outcome [5] | outcome [6] | outcome [7] | outcome [8]

Cc1ccc(/C=C/C(=O)NC2CCC(N3CCC(c4ccccc4C)CC3)CC2)cc1C (stereo not drawn)
inactive: growth inhibition [1] 43% | inhibition [2] 12% | inhibition [3] -3% | outcome [5] | outcome [6] | outcome [7] | outcome [8]
active: growth inhibition [4] 100%

COc1ccc(Nc2ncc3c(-c4cccc(NC(=O)CC(C)C)c4)c[nH]c3n2)cc1OC
inactive: inhibition [2] 37% | inhibition [3] 5% | outcome [5] | outcome [6] | outcome [7] | outcome [8]
active: growth inhibition [1] 71% | growth inhibition [4] 101%

NC(=Nc1nc(-c2ccccn2)cc2ccccc12)c1cccc(Cl)c1
active: growth inhibition [1] 99% | inhibition [2] 54% | growth inhibition [4] 101%
inactive: inhibition [3] 0% | outcome [5] | outcome [6] | outcome [7] | outcome [8]

Cc1cccc(C(=O)Nc2ccnc(N(C)CCCN(C)Cc3cccc(O)c3)c2)c1
active: growth inhibition [1] 71% | growth inhibition [4] 94%
inactive: inhibition [2] 27% | inhibition [3] -3% | outcome [5] | outcome [6] | outcome [7] | outcome [8]
